Results taken from PubChem BioAssay.
Inconclusive results are not listed. Calls of active or inactive are those of the source.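 How the source made its calls, unless noted: active means differentiation response of at least 50%, scaled between solvent and reference control, from cells with both markers; inactive means the rest.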

Tests used:
[1] = rapamycin-like changes in RPL19A-GFP expression – cell-based, S. cerevisiae, multiplex flow cytometry, primary screen (AID 1862; in the data active means percent of DMSO control GFP below about 86%;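 further: lower values mimic rapamycin by blocking the RPL19A rise seen in DMSO cells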); details: S. cerevisiae RPL19A-GFP strain, flow cytometry fluorescence, 3 h; at 10 µM; stronger effect = lower value
[2] = TOR pathway GLN3 branch reporter MEP2-GFP changes – S. cerevisiae, multiplex flow cytometry, primary screen (AID 1867;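 active means GFP response, as percent of the DMSO control, above the screen-wide mean plus 3 SD, about 139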;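 further: median GFP channel fluorescence of barcode-gated MEP2-GFP cells measured by flow cytometry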); details: S. cerevisiae MEP2-GFP strain, 3 h, at 10 µM, stronger effect = higher value, 100% means same as DMSO wells
[3] = TOR pathway RTG branch CIT2 reporter changes – S. cerevisiae, GFP fusion, multiplex flow cytometry, primary screen (AID 1870;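 active means percent response above a set limit, the screen-wide mean plus 3 SD, cut at about 130% in these data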;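 further: barcoded CIT2-GFP strain pooled with four other GFP strains with rapamycin as positive control; median GFP fluorescence per well over plate mean of DMSO wells so 100% = DMSO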); details: S. cerevisiae CIT2-GFP expression, 3 h, at 10 µM, stronger effect = higher value
[4] = TOR pathway LAP4-GFP level changes – S. cerevisiae, multiplex flow cytometry, primary screen (AID 1873;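 active means GFP signal, as percent of the solvent control, above the screen mean plus 3 SD, about 149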); details: S. cerevisiae LAP4-GFP expression, 3 h, at 10 µM, stronger effect = higher value
[5] = yeast AGP1-GFP level changes, GLN3 branch – cell-based, multiplex flow cytometry, S. cerevisiae, primary screen (AID 1887;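 active means GFP signal above the screen-wide mean plus 3 SD, that is over about 124.5% of the solvent control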;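 further: AGP1-GFP fusion strain of S. cerevisiae within a five-strain barcoded multiplex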); details: 3 h, at 10 µM, stronger effect = higher value
[6] = reduced mouse 2C T cell binding to pMHC/ICAM-1 vesicles – MLPCN validation set, flow cytometry, LFA-1/ICAM-1 modulator project, pilot screen (AID 2523;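 active means response below a set limit, under 55% cells CD8-positive and vesicle-bound, and CD8 cells' 90th-percentile brightness under 279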;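 on vesicle binding response: mean PE anti-B7-1 fluorescence of CD8+ cells relative to row control; 100% = QL9-loaded vesicles with DMSO vehicle in the same plate row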); details: 2C mouse CD8+ T cells, at 7 µM, stronger effect = lower value; double positive events: measured here: CD8+/vesicle+ event percentage
[7] = molecular target: Integrin beta-1 (Homo sapiens) + Integrin alpha-4 (Homo sapiens) (UniProt P13612+P05556); assay: alpha4beta1 integrin LIBS antibody binding reduction – U937 cells, HUTS-21 mAb, flow cytometry, validation set, VLA-4 allosteric modulator project, pilot screen (AID 2674;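 active means inhibition above 50%, about 3 SD of the validation set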;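 further: antibody binding induced by the VLA-4 ligand LDV present at three times its Kd; 0% = LDV ligand with antibody and no compound and 100% = antibody without LDV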); details: HUTS-21 LIBS mAb binding, at 6.7 µM, stronger effect = higher value, binding induced by LDV ligand
[8] = calorie-restriction mimetic ROS inhibitors, yeast – validation compound set, pilot screen (AID 2706;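 active means superoxide response below 65% of plate, a cut near 3 SD across the whole screen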;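 further: yeast exposed to compound for one week at 30 degrees C before staining; 100% = mean of all compound wells on the same plate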); details: S. cerevisiae aging, superoxide DHE fluorescence; at 10 µM; stronger effect = lower value
[9] = molecular target: Beta-adrenergic receptor kinase 1 (Homo sapiens) (UniProt P25098); assay: GRK2 binders displacing RNA aptamer, biochemical, validation, human GRK2, bead flow cytometry (AID 488806;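 active means aptamer binding inhibition above 30%, about 3 SD of noise from non-fluorescent compounds; inactive means inhibition at or below 30%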); details: bead-bound GRK2, FAM-aptamer displacement, at 10 µM, stronger effect = higher value
[10] = molecular target: Beta-2 adrenergic receptor (Homo sapiens) (UniProt P07550); assay: agonist-induced loss of surface beta2AR – cell-based, FAP fluorogen, flow cytometry, validation set, pilot screen (AID 504459;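 active means percent response above 42, roughly 3 SD of non-fluorescent test compounds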;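 further: agonist-driven loss of surface beta2AR via internalization measured by FAP dye flow cytometry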); details: Am2.2-beta2AR cells, at 10 µM, stronger effect = higher value
[11] = molecular target: AP-2 complex subunit beta (Homo sapiens) (UniProt P63010); assay: beta-arrestin/AP2 interaction blockers – biochemical, validation set, GST-AP2 beads, flow cytometry, pilot screen (AID 504541;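 active means inhibition above 54%, about 3 SD of non-fluorescent compounds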;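 further: AP2 carries R879A mutation and is captured from E. coli lysate; bead-bound FITC arrestin peptide fluorescence measuring arrestin peptide binding to AP2; 0% = DMSO wells and 100% = excess unlabeled arrestin peptide control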); details: FITC arrestin peptide, at 10 µM, stronger effect = higher value, AP2 beta2 appendage fragment, R879A mutant
[12] = cytosolic pH regulators acting via V-ATPase – S. cerevisiae, pHLuorin, HTS validation (AID 504600; in the data active means response above about 15%;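 further: plate controls were DMSO for no effect and reference compound for full effect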); details: V-ATPase proton transport, at 10 µM, stronger effect = higher value
[13] = system: anti-desmoglein-3 scFv antibody binding to human DSG3; assay: blockers of pathogenic pemphigus antibody–desmoglein-3 binding – biochemical, validation compound set, bead-based, flow cytometry, pilot screen (AID 588368;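 active means binding below the plate cutoff, the plate median minus 3 SD, with a reading above zero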;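 further: signal is the median channel fluorescence of bead-bound GFP antibody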); details: Protein G beads, DSG3-Fc, scFv-GFP binding, at 10 µM, stronger effect = lower value
[14] = Nile Red efflux blockade in pump-expressing yeast – validation compound set, multiplex, phenotypic, pilot screen (AID 588506;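 active means efflux inhibition above 0.42, the validation set average plus 4 SD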;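 further: Nile Red retained in cells so higher fluorescence means more efflux inhibition; 0 = negative control wells and 1 = enniatin B 25 µM full block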); details: S. cerevisiae pump-expressing triplex, Nile Red efflux flow cytometry; at 10 µM; stronger effect = higher value; the pumps come from Candida albicans
[15] = molecular target: ATP-binding cassette sub-family B member 6 (Homo sapiens) (UniProt Q9NP58); assay: blockers of ABCB6-driven porphyrin uptake – K562-ABCB6 cells, flow cytometry, validation set, pilot screen (AID 588550;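 active means inhibition above the screen-wide mean plus 3 SD, about 51%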;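 further: 0% = DMSO wells and 100% = benzethonium chloride 70 µM positive control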); details: K562-ABCB6 porphyrin accumulation, 1 h, at 10 µM, stronger effect = higher value
[16] = AML differentiation inducers, ER-HoxA9 marrow cells – cell-based, GFP/MAC1 double positive, flow cytometry, validation set, primary screen (AID 588685); details: stronger effect = higher value, normalized: vehicle 0, fulvestrant 100;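 further: compound exposure lasts four days before antibody staining and flow analysis; 0% = DMSO wells and 100% = 5 µM fulvestrant positive control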

Chain of ATP-binding cassette sub-family B member 6 (Homo sapiens) (Q9NP58 whole entry, looked up): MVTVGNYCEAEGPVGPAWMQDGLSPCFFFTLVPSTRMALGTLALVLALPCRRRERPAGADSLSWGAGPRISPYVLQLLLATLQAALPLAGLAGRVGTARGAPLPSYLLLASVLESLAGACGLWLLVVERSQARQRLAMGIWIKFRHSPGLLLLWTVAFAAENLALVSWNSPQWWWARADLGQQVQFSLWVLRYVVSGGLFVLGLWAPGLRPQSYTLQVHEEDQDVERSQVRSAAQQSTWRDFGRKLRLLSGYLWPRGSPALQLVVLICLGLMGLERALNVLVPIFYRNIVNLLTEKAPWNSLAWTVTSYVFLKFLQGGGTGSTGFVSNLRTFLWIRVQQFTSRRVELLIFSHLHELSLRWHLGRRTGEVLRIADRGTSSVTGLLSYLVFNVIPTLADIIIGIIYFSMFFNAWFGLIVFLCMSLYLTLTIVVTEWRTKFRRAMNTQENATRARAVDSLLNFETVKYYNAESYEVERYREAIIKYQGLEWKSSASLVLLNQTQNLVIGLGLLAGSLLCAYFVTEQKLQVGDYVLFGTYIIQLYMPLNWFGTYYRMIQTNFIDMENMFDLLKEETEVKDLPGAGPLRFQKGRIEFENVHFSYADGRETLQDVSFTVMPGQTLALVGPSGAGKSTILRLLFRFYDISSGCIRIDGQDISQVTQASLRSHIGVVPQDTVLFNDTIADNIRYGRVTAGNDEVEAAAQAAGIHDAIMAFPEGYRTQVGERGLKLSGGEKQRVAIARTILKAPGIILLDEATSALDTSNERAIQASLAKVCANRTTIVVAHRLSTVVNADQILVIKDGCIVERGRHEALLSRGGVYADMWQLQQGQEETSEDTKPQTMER
Chain of Beta-2 adrenergic receptor (Homo sapiens) (P07550 whole entry, looked up): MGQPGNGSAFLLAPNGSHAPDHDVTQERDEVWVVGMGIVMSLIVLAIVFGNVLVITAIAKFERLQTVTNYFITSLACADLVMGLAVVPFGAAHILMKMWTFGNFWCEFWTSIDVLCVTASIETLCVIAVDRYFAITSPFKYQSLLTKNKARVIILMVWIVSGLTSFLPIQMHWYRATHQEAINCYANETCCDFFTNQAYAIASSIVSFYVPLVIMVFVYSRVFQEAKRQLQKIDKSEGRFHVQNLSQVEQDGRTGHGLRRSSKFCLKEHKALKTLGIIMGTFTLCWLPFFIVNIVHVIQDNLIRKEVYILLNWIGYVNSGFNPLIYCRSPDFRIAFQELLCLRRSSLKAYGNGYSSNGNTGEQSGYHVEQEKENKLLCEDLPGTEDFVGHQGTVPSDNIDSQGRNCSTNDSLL
Chain of AP-2 complex subunit beta (Homo sapiens) (P63010 whole entry, looked up, the tested form may be a part, one chain of several): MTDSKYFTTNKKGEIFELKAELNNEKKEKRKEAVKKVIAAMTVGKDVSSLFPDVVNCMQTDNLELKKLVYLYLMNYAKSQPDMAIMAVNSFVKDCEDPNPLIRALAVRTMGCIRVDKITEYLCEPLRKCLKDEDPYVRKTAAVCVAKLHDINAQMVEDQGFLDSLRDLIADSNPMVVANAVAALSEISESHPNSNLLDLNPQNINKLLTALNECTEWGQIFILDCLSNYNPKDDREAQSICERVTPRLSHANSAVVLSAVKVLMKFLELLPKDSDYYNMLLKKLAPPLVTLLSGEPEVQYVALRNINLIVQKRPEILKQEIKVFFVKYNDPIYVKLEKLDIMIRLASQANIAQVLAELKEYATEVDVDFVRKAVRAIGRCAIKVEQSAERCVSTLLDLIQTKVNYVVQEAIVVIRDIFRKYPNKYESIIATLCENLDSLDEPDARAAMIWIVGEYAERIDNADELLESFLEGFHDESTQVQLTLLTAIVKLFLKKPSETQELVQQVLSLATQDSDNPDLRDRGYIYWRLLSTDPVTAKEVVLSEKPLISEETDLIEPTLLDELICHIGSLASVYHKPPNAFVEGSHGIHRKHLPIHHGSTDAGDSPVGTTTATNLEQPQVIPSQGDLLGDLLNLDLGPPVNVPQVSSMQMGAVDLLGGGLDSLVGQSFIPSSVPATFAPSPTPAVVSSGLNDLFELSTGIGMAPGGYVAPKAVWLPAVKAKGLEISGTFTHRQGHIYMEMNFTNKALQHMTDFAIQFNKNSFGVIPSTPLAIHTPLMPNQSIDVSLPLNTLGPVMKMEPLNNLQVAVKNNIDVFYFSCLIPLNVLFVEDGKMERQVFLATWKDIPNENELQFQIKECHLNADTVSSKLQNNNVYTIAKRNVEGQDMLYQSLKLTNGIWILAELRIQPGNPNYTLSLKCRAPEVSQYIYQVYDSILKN
Chain of Beta-adrenergic receptor kinase 1 (Homo sapiens) (P25098 whole entry, looked up): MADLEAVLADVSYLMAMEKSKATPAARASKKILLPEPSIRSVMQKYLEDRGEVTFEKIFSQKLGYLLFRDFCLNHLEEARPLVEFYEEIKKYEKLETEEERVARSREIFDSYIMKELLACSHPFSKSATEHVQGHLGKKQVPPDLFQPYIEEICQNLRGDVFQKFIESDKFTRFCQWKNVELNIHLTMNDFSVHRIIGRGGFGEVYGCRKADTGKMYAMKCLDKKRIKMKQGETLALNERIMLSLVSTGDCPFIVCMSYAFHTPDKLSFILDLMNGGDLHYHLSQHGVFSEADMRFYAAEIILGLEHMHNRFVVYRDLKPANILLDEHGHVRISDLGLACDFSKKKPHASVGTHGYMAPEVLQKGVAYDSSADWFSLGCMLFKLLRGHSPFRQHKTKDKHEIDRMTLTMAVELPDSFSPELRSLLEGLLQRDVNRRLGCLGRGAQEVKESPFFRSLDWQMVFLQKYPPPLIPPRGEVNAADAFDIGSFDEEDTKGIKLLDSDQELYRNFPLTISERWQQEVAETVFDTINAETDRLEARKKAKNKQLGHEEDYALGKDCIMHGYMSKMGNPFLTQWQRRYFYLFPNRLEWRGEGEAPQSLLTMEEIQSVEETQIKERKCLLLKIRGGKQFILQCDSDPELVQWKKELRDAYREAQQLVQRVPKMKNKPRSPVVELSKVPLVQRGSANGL
Chain of Integrin beta-1 (Homo sapiens) + Integrin alpha-4 (Homo sapiens) (P05556 whole entry, looked up): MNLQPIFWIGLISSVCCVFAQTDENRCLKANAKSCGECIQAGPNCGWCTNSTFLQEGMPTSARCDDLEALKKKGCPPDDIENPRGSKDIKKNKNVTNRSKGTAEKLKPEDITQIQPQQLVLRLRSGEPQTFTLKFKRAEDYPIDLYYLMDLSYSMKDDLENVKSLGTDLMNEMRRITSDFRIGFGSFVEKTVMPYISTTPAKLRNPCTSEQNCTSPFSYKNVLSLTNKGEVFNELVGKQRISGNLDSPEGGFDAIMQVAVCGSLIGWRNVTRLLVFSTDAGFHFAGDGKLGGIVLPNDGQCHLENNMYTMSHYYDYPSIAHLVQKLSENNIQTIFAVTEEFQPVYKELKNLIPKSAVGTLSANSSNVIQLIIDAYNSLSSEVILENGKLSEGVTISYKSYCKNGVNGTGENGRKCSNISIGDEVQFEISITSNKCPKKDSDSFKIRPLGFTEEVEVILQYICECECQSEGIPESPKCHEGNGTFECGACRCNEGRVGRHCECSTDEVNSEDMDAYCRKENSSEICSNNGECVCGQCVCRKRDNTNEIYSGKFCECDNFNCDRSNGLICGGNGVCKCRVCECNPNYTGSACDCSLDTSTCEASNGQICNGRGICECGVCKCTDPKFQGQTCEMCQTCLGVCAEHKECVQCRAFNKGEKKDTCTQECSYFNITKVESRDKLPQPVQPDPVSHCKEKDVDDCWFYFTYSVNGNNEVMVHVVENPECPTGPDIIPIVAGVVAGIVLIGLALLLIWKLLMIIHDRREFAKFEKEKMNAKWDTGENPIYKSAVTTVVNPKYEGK
Chain of Integrin beta-1 (Homo sapiens) + Integrin alpha-4 (Homo sapiens) (P13612 whole entry, looked up): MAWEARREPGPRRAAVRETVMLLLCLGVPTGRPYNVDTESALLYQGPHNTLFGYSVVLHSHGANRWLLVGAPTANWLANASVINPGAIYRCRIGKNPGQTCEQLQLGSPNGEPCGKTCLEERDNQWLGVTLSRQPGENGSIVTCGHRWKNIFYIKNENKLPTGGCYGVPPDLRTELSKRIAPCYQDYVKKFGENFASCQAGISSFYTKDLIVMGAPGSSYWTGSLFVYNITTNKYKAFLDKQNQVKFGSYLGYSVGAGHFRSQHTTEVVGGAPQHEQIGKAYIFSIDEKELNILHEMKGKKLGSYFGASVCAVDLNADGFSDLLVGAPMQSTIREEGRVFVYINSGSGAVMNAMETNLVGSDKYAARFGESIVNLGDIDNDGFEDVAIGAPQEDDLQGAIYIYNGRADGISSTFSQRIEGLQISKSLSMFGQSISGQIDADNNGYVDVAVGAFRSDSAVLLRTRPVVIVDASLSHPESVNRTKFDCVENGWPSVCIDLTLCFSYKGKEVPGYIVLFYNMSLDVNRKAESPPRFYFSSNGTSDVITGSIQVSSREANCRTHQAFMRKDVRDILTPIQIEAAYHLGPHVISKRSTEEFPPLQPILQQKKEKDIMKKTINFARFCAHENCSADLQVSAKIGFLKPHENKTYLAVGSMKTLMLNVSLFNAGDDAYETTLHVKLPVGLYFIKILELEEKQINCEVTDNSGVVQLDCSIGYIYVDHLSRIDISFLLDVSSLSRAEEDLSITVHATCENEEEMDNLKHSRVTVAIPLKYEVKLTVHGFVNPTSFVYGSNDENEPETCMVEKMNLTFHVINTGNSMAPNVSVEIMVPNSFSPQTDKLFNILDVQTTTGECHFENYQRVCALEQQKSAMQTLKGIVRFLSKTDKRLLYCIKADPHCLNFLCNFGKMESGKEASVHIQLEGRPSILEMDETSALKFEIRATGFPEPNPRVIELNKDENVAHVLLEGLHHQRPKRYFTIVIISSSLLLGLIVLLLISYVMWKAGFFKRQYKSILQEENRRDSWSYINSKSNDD

Compound | percent of DMSO control GFP [1] | GFP response vs DMSO [2] | percent response of DMSO control [3] | GFP response vs DMSO [4] | GFP response, % of DMSO [5] | double positive events [6] [%] | vesicle binding response [6] | inhibition [7] | superoxide response (% of plate) [8] | aptamer binding inhibition [9] | response [10] | inhibition [11] | response [12] | binding (% of control) [13] | efflux inhibition (fraction of control) [14] | inhibition [15] | differentiation response [16]
COc1cc(C(=O)NCCCCCC(=O)O)cc(OC)c1OC | 104% (inactive) | 105% (inactive) | 102% (inactive) | 103% (inactive) | 108% (inactive) | 65.5 | 199% (inactive) | 5.61% (inactive) | 100% (inactive) | 2% (inactive) | 11.2% (inactive) | -5.4% (inactive) | 1.93% (inactive) | 101% (inactive) | -0.23 (inactive) | 1% (inactive) | -19.2% (inactive)
COC(=O)CN1C(=S)N(c2ccc(F)cc2)C(=O)C1CC(=O)Nc1ccccc1 (centres undefined) | 99.7% (inactive) | 101% (inactive) | 102% (inactive) | 120% (inactive) | 118% (inactive) | 57.4 | 189% (inactive) | 11.7% (inactive) | 103% (inactive) | 1% (inactive) | -25.4% (inactive) | 0.21% (inactive) | 0.96% (inactive) | 101% (inactive) | 0 (inactive) | -3% (inactive) | -10.9% (inactive)
C=C1C2(C(=O)Nc3ccc(SC(F)F)cc3)CCC(C2)C1(C)C (centres undefined) | 103% (inactive) | 99.3% (inactive) | 105% (inactive) | 96% (inactive) | 100% (inactive) | 66.3 | 1190% (inactive) | 1.62% (inactive) | 82.1% (inactive) | 1% (inactive) | -6.87% (inactive) | -6.22% (inactive) | 1.62% (inactive) | 101% (inactive) | -0.29 (inactive) | 7% (inactive) | 2.2% (inactive)
NC(=O)c1ncn([C@@H]2O[C@H](CO)[C@@H](O)[C@H]2O)c1O | 101% (inactive) | 103% (inactive) | 96.7% (inactive) | 108% (inactive) | 98% (inactive) | 55.9 | 164% (inactive) | -16.8% (inactive) | 109% (inactive) | 1% (inactive) | 3.75% (inactive) | -16.1% (inactive) | -4.18% (inactive) | 98.7% (inactive) | -0.21 (inactive) | 3% (inactive) | -15.2% (inactive)
O=C(NC1CC1)C1CCN(C2CCN(C(=O)Cc3ccc(F)cc3)CC2)CC1 | 94.6% (inactive) | 136% (inactive) | 111% (inactive) | 84.7% (inactive) | 90.5% (inactive) | 38 | 48% (active) | -3.24% (inactive) | 106% (inactive) | -7% (inactive) | -2.98% (inactive) | 44.4% (inactive) | -9.52% (inactive) | 98.3% (inactive) | 0.27 (inactive) | 8% (inactive) | 6.55% (inactive)
O=C(CC(NC(=O)OCc1ccccc1)C(=O)O)OCc1ccccc1 (centres undefined) | 106% (inactive) | 99.3% (inactive) | 107% (inactive) | 98% (inactive) | 99.5% (inactive) | 63.2 | 160% (inactive) | 18.2% (inactive) | 94.6% (inactive) | 4% (inactive) | -5.78% (inactive) | -5.06% (inactive) | -3.27% (inactive) | 97.1% (inactive) | -0.07 (inactive) | 22% (inactive) | -2.69% (inactive)
CC(C)C12CN3CC(C(C)C)(CN(C1)C31C(=O)Nc3ccccc31)C2=O (centres undefined) | 106% (inactive) | 98.7% (inactive) | 99.7% (inactive) | 101% (inactive) | 98% (inactive) | 66.4 | 190% (inactive) | 1.59% (inactive) | 110% (inactive) | 3% (inactive) | 9.28% (inactive) | -3.03% (inactive) | -0.51% (inactive) | 103% (inactive) | 0 (inactive) | 8% (inactive) | -11.9% (inactive)
COc1cc(C2C(C(C)=O)=C(O)C(=O)N2c2ccc(C)cc2)ccc1O (centres undefined) | 100% (inactive) | 104% (inactive) | 100% (inactive) | 97.3% (inactive) | 97.5% (inactive) | 57.9 | 75.1% (inactive) | -16% (inactive) | 107% (inactive) | 3% (inactive) | -1.25% (inactive) | 51.5% (inactive) | -8.34% (inactive) | 95.1% (inactive) | -0.17 (inactive) | -2% (inactive) | 17.8% (inactive)
CC1CC(OC(=O)C(O)c2ccccc2)CC(C)(C)N1C (centres undefined) | 94.4% (inactive) | 112% (inactive) | 94.8% (inactive) | 111% (inactive) | 97.5% (inactive) | 57.9 | 217% (inactive) | -8.62% (inactive) | 99.3% (inactive) | 0% (inactive) | 0.13% (inactive) | -13.2% (inactive) | 7.51% (inactive) | 103% (inactive) | -0.03 (inactive) | 5% (inactive) | -18.4% (inactive)
C[C@H](NC(=O)C1(c2ccccc2)CCN(C(=O)[C@H]2CSCN2C(=O)OC(C)(C)C)CC1)C(=O)O | 105% (inactive) | 103% (inactive) | 99.6% (inactive) | 110% (inactive) | 117% (inactive) | 62 | 161% (inactive) | 17.6% (inactive) | 95.1% (inactive) | 6% (inactive) | -18.9% (inactive) | -3.02% (inactive) | -2.91% (inactive) | 103% (inactive) | -0.09 (inactive) | 1% (inactive) | -1.05% (inactive)
CS(=O)(=O)c1cccc(C(=O)Oc2ccccc2)c1 | 104% (inactive) | 97.2% (inactive) | 106% (inactive) | 82.8% (inactive) | 101% (inactive) | 60.5 | 76.6% (inactive) | 9.92% (inactive) | 99% (inactive) | 3% (inactive) | -8.78% (inactive) | -4.57% (inactive) | -0.27% (inactive) | 100% (inactive) | -0.1 (inactive) | 3% (inactive) | 10% (inactive)
Cn1cc(/C=C/C(=O)c2ccccc2)c2ccccc21 | 98% (inactive) | 107% (inactive) | 87.2% (inactive) | 133% (inactive) | 89.7% (inactive) | 58.1 | 230% (inactive) | -1.79% (inactive) | 102% (inactive) | 1% (inactive) | 32.6% (inactive) | 4.67% (inactive) | -2% (inactive) | 101% (inactive) | -0.1 (inactive) | 4% (inactive) | -10.4% (inactive)
O=C1c2cccc3cccc(c23)C(=O)N1c1ccccn1 | 107% (inactive) | 101% (inactive) | 109% (inactive) | 97.3% (inactive) | 107% (inactive) | 58.2 | 79.7% (inactive) | 9.92% (inactive) | 107% (inactive) | 4% (inactive) | -9.79% (inactive) | 1.31% (inactive) | 3% (inactive) | 95.3% (inactive) | -0.07 (inactive) | -11% (inactive) | -1.71% (inactive)
CC(C)CCc1noc(CN2CCC(CCN3CCCC3=O)CC2)n1 | 98.3% (inactive) | 101% (inactive) | 105% (inactive) | 99.1% (inactive) | 102% (inactive) | 62.1 | 188% (inactive) | 23% (inactive) | 97.3% (inactive) | -3% (inactive) | -4.37% (inactive) | 32.4% (inactive) | -4.25% (inactive) | 95.1% (inactive) | -0.39 (inactive) | -3% (inactive) | -13.3% (inactive)
COc1cc(-c2cccs2)cc(=O)c2c(C)oc(C)c12 | 97.6% (inactive) | 105% (inactive) | 84.4% (inactive) | 142% (inactive) | 93.2% (inactive) | 62.6 | 235% (inactive) | -160% (inactive) | 96.1% (inactive) | -1% (inactive) | 54% (active) | 54.7% (active) | -7.46% (inactive) | 105% (inactive) | 0.26 (inactive) | 2% (inactive) | 4% (inactive)
O=C(O)C1CCN(C(=O)COc2ccc3c4c(c(=O)oc3c2)CCC4)CC1 | 105% (inactive) | 105% (inactive) | 101% (inactive) | 112% (inactive) | 110% (inactive) | 65.1 | 420% (inactive) | 6.55% (inactive) | 105% (inactive) | 1% (inactive) | -31% (inactive) | -5% (inactive) | 1.29% (inactive) | 109% (inactive) | 0 (inactive) | 3% (inactive) | -1.05% (inactive)
Fc1ccc(-n2cc(CNCCc3ccccn3)c(-c3ccccc3Cl)n2)cc1 | 106% (inactive) | 102% (inactive) | 97.7% (inactive) | 106% (inactive) | 107% (inactive) | 63.8 | 91.8% (inactive) | 15.9% (inactive) | 98.4% (inactive) | -3% (inactive) | -23.3% (inactive) | 1.4% (inactive) | -7.11% (inactive) | 110% (inactive) | -0.17 (inactive) | -2% (inactive) | -7.94% (inactive)
